Assay outcomes: PubChem BioAssay, National Center for Advancing Translational Sciences (NCATS)
Pf Dd2 inh = Plasmodium falciparum Dd2 growth inhibition; 120,000 tested, 4.3% active; AID 1347417; P. falciparum Dd2 growth, SYBR Green, 72 h; Potency, µM (highest dose often 28.9 µM), for inactives: top-dose activity, negative = inhibition, most hits filed as inhibitors; active means well fitted inhibition curve with a large enough effect;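 further: plate controls were DMSO vehicle for no effect and reference drug for full effect; nearly all actives have a fitted effect of over 65% in size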
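Infected erythrocytes (Dd2, 0.3% parasitemia, 2.5% hematocrit final) are added to compound in RPMI-1640/Albumax II medium, grown 72 h at 37C in low oxygen, then lysed with saponin/Triton-X containing SYBR Green and read by fluorescence.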
An asterisk follows results filed as active; i = inactive; [ ] = dose if it differs, or a comment. This excerpt belongs to a sample that is enriched for hits. Potency means the concentration at half of the fitted maximal effect.

SMILES	Pf Dd2 inh
Cc1nn(-c2ccc(F)cc2)c(C)c1[C@@H]1C=C[C@@H](NC(=O)c2ccco2)C1	6.3µM*
Cn1cc(CNc2ccc(-c3nc(-c4cccc(C(F)(F)F)c4)no3)cn2)cn1	i
O=C(CC1=C2CCCCC2N(Cc2ccccc2)C1=O)NC1CC1 (stereo not drawn)	-3%
O=C(Nc1ccc(Cl)cc1)c1cc2n(n1)CC(c1ccc(Cl)cc1)OC2 (stereo not drawn)	4%
Cn1nnnc1SCCCNCc1cccc(OCc2ccccc2Cl)c1	10µM*
Cn1cc(CCC(=O)Nc2ccc3c(c2)C(=O)N2CCC[C@H]2C(=O)N3)c2ccccc21	-9%
Cc1cc(C)n(CCc2nc3c4ccccc4nc(SCc4ccc(F)cc4)n3n2)n1	-8%
CC(=O)c1ccc(N2CCN(C(=O)CCCCn3c(=O)[nH]c4ccccc4c3=O)CC2)cc1	5.6µM*
CCN1CCSc2ccc(C(=O)NCc3ccc(OC(C)C)cc3)cc21	17%
Cn1cc(CN2CCN(C(=O)Cc3ccccc3)CC2)ccc1=O	0%
O=C(NCc1ccccc1)c1cnc2n1CCN(CC1CCCC1)CC2	-1%[44.1 µM]
CCOc1ccc(CNC(=O)c2cnc(SC)nc2CC)cc1	i[5.79 µM]
O=C(O)c1cnc(-c2cc(NCc3ccccn3)nc3[nH]ccc23)c(Cl)c1	-3%
CCCCCNC(=O)CCN(CC)C(=O)c1cc(C)oc1C	i
COC1CN(c2ccc(C)cc2)C12CCN(C(=O)c1nccc3ccccc13)CC2 (stereo not drawn)	i
Cc1cc(C(=O)N(C)CC2CCCN(CCc3ccccc3F)C2)n[nH]1 (stereo not drawn)	-28%
COc1ccc(C(=O)N2CCC3(CC2)NC(=O)N(c2ccccc2)N3)cc1	7%
Cc1ccc(C(=O)N2CCCC3(CCNCC3)CC2)c2ccccc12	-2%
Cc1ccc(NC(=O)C2Cn3cccc3C(=O)N2C)cc1 (stereo not drawn)	i
COCc1cc(=O)n(CC(=O)Nc2ccccc2OC)c(N2CCOCC2)n1	-9%
CCOC(=O)C1(Cc2ccc(F)cc2)CCCNC1 (stereo not drawn)	2.8µM*
CC(C)n1cnnc1-c1nn(C)c2c1CN(C(=O)Cc1c[nH]c3ccccc13)CC2	8.9µM*
CCn1ncc(C(=O)N2CCC(C3CCN(S(C)(=O)=O)CC3)C2)c1C (stereo not drawn)	-4%
CCOC(=O)c1ccc(NC(=O)c2cc3c([nH]c2=O)CC(c2ccccc2)CC3=O)cc1 (stereo not drawn)	-10%
O=C1c2c(nc(COc3ccccc3)n2Cc2ccccc2)NCCN1CCOc1ccccc1	i
SMILES	Pf Dd2 inh
CC(NC(=O)c1cc2c(s1)CCN(C(=O)c1ccccc1)C2)c1ccc(F)cc1 (stereo not drawn)	-2%
CN1Cc2cccn2CC1CNC(=O)c1ccco1 (stereo not drawn)	-12%
CCCCN(CCCC)CCNC(=O)c1cc(-c2cccnc2)nc2ccc(S(=O)(=O)N3CCC(C)CC3)cc12	-25%
COc1cccc(CN2CCCCCNC(=O)[C@@H]3CCC[C@@H]32)c1	i
CCC(=O)N1CCCN(S(=O)(=O)c2ccccc2)CCC(=O)NCC1	10%
CCC(=O)N1CCc2cc(Br)cc(S(=O)(=O)N3CCCC(C(=O)Nc4cccc(C)c4C)C3)c21 (stereo not drawn)	5µM*
COc1ccc(C(=O)N2[C@@H]3CC[C@H]2CC(NC(=O)c2ccc(F)cc2)C3)cc1OC (stereo partly drawn)	i
COc1ccccc1CNC(=O)Cc1c(C)c2c(cc(C)c3c(C)c(C)oc32)oc1=O	17%
CC(C)c1noc(-c2cn(C3CCN(C(=O)c4cc5ccccc5[nH]4)C3)nn2)n1 (stereo not drawn)	i
CCCS(=O)(=O)N1CCCC(C(=O)NCc2ccccc2)CCNC(=O)CC1 (stereo not drawn)	26%
COCCOC(=O)C1=C(C)N=C2SC=C(CC(=O)NCCc3ccccc3)N2C1c1ccccc1 (stereo not drawn)	-19%
Cc1c(-c2ccc(Cl)cc2)n[nH]c1C(=O)N[C@@H]1CCNC[C@H]1O	10%
Fc1ccccc1-c1noc(NCc2ccccc2)n1	-4%
CCNC(=O)N1CCc2cc(OC)c(OC)cc2C1CNC(=O)CC(C)C (stereo not drawn)	0%
CS(=O)(=O)N1CCc2cc(S(=O)(=O)NCc3ccccc3Cl)ccc21	3.2µM*
COc1ccc(NC(=O)c2oc3c(c2C)-c2nn(Cc4c(F)cccc4Cl)cc2CC3)c(OC)c1	i
O=C(NCCc1ccccc1)[C@@H]1C[C@H](c2ccc(F)cc2)N([S+](=O)([O-])C2CC2)C1	i
O=C(NCc1nnc2c(-c3nc(C4CC4)no3)cccn12)c1cccc(F)c1	i
COc1cc(C(=O)Nc2nc3c(s2)C[C@]2(C)CC[C@@H]4[C@H](OC(=O)[C@H]4C)[C@H]2[C@@H]3C)cc(OC)c1OC	-25%
COc1cc2c(cc1OC)C(CNC(=O)C1CC1)N(C(=O)NC(C)C)CC2 (stereo not drawn)	-18%
COc1ccc(C(=O)NC2CCN(c3cc(-c4ccc(Cl)cc4)[nH]n3)C2)c(OC)c1 (stereo not drawn)	5µM*
CC(O)c1cc2n(n1)CCN(C1CCN(C(=O)c3cnccn3)CC1)C2 (stereo not drawn)	-5%
N#Cc1ccc(CN2CCC(N3CCNC3=O)CC2)cc1	13%[44.1 µM]
CCOCC(=O)Nc1ccc2ncnc(N3CCCCC3)c2c1	-9%
O=C(c1ccc(F)cc1)N1CCCC(c2noc(COc3ccccc3)n2)C1 (stereo not drawn)	-3%
SMILES	Pf Dd2 inh
Cc1cc(Nc2cccc(C(F)(F)F)c2)nc2ccc(NC(=O)c3cncc(Br)c3)cc12	0.18µM*
COCCNC(=O)c1cc(C2CC2)nc2c1c(C1CCCN1)nn2-c1ccccc1 (stereo not drawn)	11µM*
CCn1ccc(C(=O)N2CCCC(c3nc(-c4ccccc4)no3)CCNC(=O)CC2)n1 (stereo not drawn)	i
CCC(=O)N1CCCC(c2nc(-c3ccccc3)no2)CCNC(=O)CC1 (stereo not drawn)	31%
CCc1cccc(-n2c(=O)c3cccnc3n2CC(=O)NCc2ccccc2)c1	1µM*
CCC(=O)N1CCc2cc(Br)cc(S(=O)(=O)N3CCCC(C(=O)NCc4ccc(OC)cc4)C3)c21 (stereo not drawn)	-3%
Cn1c(CN2CCOC[C@H]2c2ncc(-c3ccc(Cl)cc3)[nH]2)nc2ccccc21	10µM*
COc1ccc(NC(=O)c2nnn3cc(C)[nH]c(=O)c23)cc1OC	-16%
CCOC(=O)c1c(C)oc2nc(C)nc(NCc3ccc(Cl)cc3)c12	i[5.79 µM]
CCCS(=O)(=O)N1CC[C@H](c2nc(C)no2)[C@H](NC(=O)COC)C1	i[5.79 µM]
O=C(O)C[C@@H]1CCN(C(=O)C2CCCC2)C[C@@H]1CCN(CCN1CCOCC1)c1ccccc1	-13%
Cn1ccc(NC(=O)C2(C)CCc3cnc(NCc4ccccc4)nc32)n1 (stereo not drawn)	-19%[44.1 µM]
O=C(Cc1c(F)cccc1Cl)NC1CCc2nn(CC3CC3)c(=O)n2CC1 (stereo not drawn)	20%
Cc1c(F)cccc1NC(=O)N1CC(c2nnc(-c3ccncc3)o2)C2(CCOCC2)C1 (stereo not drawn)	i
N#Cc1cccnc1N1CC[C@@H](N2CCC(O)CC2)[C@H](O)C1	-4%
COCC(=O)N(C1CCOCC1)C1CCN(C(=O)c2ccc(OC)cc2C)CC1	5%
CCc1cc(=O)n(Cc2ccccc2)c(N2CCOCC2)n1	-17%
CCc1ccc(S(=O)(=O)c2nnn3c2nc(NCc2ccc(F)cc2)c2ccccc23)cc1	-24%
COc1ccc(-c2nc3n(n2)C(c2cccc(C)c2)C(C(N)=O)=C(C)N3)cc1OC (stereo not drawn)	-10%
